Reference: the supplement of paper PMC13380429
A number with no mark means an inactive call.

Test system: Vero E6 infected with SARS-CoV-2
Assay: inhibition of SARS-CoV-2 cytopathic effect; higher = more antiviral protection, active = above 15
Conditions: 48 h

| SMILES | inhibition of SARS-CoV-2 cytopathic effect (1 nM) [%] | inhibition of SARS-CoV-2 cytopathic effect (8.33 nM) [%] | inhibition of SARS-CoV-2 cytopathic effect (100 nM) [%] | inhibition of SARS-CoV-2 cytopathic effect (833.33 nM) [%] | inhibition of SARS-CoV-2 cytopathic effect (10000 nM) |
| --- | --- | --- | --- | --- | --- |
| Cc1ncc(C[n+]2csc(CCO)c2C)c(N)n1 [thiamine] | -3.81 | -0.57 | -1.61 | -1.44 | 0.13% |
| C[C@@H](c1nc(-c2ccc(C#N)cc2)cs1)[C@](O)(Cn1cncn1)c1ccc(F)cc1F [ravuconazole] | -0.11 | -0.67 | -0.09 | -0.86 | 0.29% |
| Cc1c(C(=O)N2CCOc3ccc(-c4ccc(N)nc4)cc3C2)ccc(S(C)(=O)=O)c1F | -2.79 | 1.25 | -0.37 | 0.13 | 1.3% |
| O=C1Cc2c([nH]c3ccc(Br)cc23)-c2ccccc2N1 [kenpaullone] | -1.82 | -2.19 | 0.37 | 0.56 | 12% |
| CC1(C)[C@H](C(=O)O)N2C(=O)C[C@H]2S1(=O)=O [sulbactam] | 2.32 | 2.68 | -2.37 | -0.56 | -3.63% |
| CN(C)Cc1cccc(N=C(c2ccccc2)c2c(O)[nH]c3cc(C(=O)N(C)C)ccc23)c1 | 1.09 | 1.08 | 1.9 | -0.95 | -4.44% |
| C[S+]([O-])CCCCN=C=S (stereo not given) [sulforaphane] | -7.22 | -6.04 | -3.89 | -3.35 | 35.2% (active) |
